# Screens from PubChem.
# miR-122 sensor: inhibitors of miR-122 in Huh7 cells; Huh7 miR-122 Renilla luciferase sensor, 48 h; neutral wells = 0, positive control = 100; activation (reporter increase), % at 12.5 µM; 0.3% of 340,000 active; AID 602342;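 active = mean replicate activation score at least 90 and every replicate individually at or above 90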;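 also: higher luciferase means less miR-122 activity so hits act as miR-122 inhibitors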
# NSD2 HMT inh: blocks human histone methyltransferase NSD2. O96028. NSD2 peptide methylation, AlphaScreen, 120 min. inhibition, % at 12.5 µM. 0.54% of 310,000 active. AID 743445
# Target sequence (O96028 whole entry, looked up): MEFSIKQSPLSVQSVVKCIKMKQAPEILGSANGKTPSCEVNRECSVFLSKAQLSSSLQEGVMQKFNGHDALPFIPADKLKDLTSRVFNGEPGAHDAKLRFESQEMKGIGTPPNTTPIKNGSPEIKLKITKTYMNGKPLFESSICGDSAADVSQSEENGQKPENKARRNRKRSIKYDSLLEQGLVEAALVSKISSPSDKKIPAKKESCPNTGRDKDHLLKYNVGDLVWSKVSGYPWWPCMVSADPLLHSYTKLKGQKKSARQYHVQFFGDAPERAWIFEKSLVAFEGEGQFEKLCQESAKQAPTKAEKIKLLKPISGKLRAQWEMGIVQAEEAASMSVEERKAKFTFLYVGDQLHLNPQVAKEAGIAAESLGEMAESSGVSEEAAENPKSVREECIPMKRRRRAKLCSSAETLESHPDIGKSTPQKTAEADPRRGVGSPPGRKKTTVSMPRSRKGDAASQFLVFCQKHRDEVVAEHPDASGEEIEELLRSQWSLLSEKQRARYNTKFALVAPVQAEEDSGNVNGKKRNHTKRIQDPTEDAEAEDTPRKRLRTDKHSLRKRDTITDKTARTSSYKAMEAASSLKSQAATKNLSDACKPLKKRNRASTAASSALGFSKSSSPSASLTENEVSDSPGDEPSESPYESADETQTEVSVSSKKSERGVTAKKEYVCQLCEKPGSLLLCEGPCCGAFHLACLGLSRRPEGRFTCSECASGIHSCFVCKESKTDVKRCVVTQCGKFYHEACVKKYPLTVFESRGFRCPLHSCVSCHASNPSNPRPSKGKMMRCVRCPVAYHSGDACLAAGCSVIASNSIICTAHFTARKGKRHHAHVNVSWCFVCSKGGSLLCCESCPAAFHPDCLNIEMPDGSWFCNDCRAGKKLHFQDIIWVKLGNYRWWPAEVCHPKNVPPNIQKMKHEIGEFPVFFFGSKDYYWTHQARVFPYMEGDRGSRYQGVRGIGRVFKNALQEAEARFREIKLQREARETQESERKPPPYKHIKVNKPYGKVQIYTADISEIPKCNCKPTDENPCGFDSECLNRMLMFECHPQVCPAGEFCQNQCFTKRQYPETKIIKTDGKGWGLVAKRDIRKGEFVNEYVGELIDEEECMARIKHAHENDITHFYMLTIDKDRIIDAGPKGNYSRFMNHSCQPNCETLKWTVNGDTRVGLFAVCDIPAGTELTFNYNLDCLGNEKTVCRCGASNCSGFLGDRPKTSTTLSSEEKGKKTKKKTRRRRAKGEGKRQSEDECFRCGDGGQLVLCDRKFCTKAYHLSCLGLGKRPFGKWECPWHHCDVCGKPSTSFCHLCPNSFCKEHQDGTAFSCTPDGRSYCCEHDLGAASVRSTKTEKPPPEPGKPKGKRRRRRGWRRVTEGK
# Wnt act: activators of Wnt/beta-catenin signaling | AID 743398 | Wnt/beta-catenin reporter cell assay, activator, plate reader | 1.2% of 300,000 active | activation, % at 9.35 µM; in the data active = activation above about 30%, passing the limit was not always enough
# DYRK1A inh: inhibitors of rat Dyrk1A kinase; Q63470; ADP-Glo luminescence, NFATc1 peptide; inhibition, % at 12.5 µM; 0.43% of 310,000 active; AID 504441
# MITF act: activators of MITF-driven TRPM1 promoter activity in SK-MEL-5 cells; SK-MEL-5 TRPM1-promoter luciferase, 24 h; % of positive control, neutral wells = 0; AID 588334; activation, % at 12.5 µM; 0.75% of 300,000 active;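 active = mean activation of at least 80% with every replicate also reaching 80%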
# INS-1E GSIS act: primary screen for activators of insulin secretion dependent on glucose, INS-1E cells, GLuc reporter luminescence | INS-1E GLuc reporter insulin secretion, 2-3 h | activation, % at 16.6 µM | 0.61% of 370,000 active;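 active = lowest replicate activation of at least 40%, so every replicate reaches that level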
# A number is an active result; – = inactive; ? = inconclusive; · = no result given. A selection: hits, their analogues and other compounds. The true share with any hit is near 2.4%. Rule as the data show it, unless noted: active = inhibition above about 50%; inactive = the rest.
SMILES,miR-122 sensor,NSD2 HMT inh,Wnt act,DYRK1A inh,MITF act,INS-1E GSIS act
C[C@H]1CN([C@@H](C)CO)C(=O)Cc2cc(NC(=O)Nc3ccccc3)ccc2O[C@H]1CN(C)C(=O)Nc1ccc(C(F)(F)F)cc1,–,·,·,·,·,–
Nc1nnc(CC(=O)N/N=C/c2ccc(-c3ccc(F)cc3)o2)s1,–,–,–,·,·,–
CCC(C)Sc1cccc(-c2nc3cnccn3c2NC2CCCCC2)c1 (stereo not drawn),–,·,–,–,–,170
Cc1ccc(OCCN2C(=O)c3ccccc3C2=O)cc1,–,–,·,–,–,–
COC(=O)CCCNC(=O)c1ccc2oc(CCCc3ccccc3)nc2c1,–,–,–,–,–,·
CCOc1ccc(CCNC(=O)COC(=O)c2ccc(C)s2)cc1OCC,·,–,–,–,–,52.3
COC(=O)Cc1csc(Nc2ccccc2Cl)n1,–,–,–,–,94.1,·
CCn1cnc2cc(NC(=O)c3ccc(C)cc3)ccc21,–,–,–,–,–,–
CCn1c(C)nc2cc(S(=O)(=O)C(F)(F)F)ccc21,–,–,·,–,–,99
Nc1ccc(N=Nc2ccc(O)cc2)c(N)n1,·,–,–,–,–,–
Cc1cc(C)c(C)c(OCC(=O)O/N=C(\N)c2ccncc2)c1,–,–,–,–,–,–
Cc1cc(C)c2c(N)c(C(=O)Nc3ccc([N+](=O)[O-])cc3)sc2n1,–,–,–,–,101,–
O=C(NCc1ccccc1)C(=O)Nc1nccs1,–,–,–,–,–,–
COc1cc(NS(=O)(=O)c2cc3c(cc2C)NC(=O)CO3)cc(OC)c1,101,·,–,–,·,–
COc1ccc(CC(=O)O/N=C(\N)c2ccccc2)cc1OC,–,–,–,–,–,50.8
Cn1c(CNc2nc3ccccc3n2C)nc2ccccc21,–,–,–,–,·,·
CC(C)CC(=O)Nc1cccc(-c2nc3ncccc3o2)c1,–,–,–,–,–,41.0
Cc1ccc(NC(=O)c2noc3c2CCc2ccccc2-3)cc1,–,–,42,–,·,·
Cc1cc(C)nc(Nc2n[nH]c(-c3ccc(N)cc3)n2)n1,–,–,47,–,·,·
S=C(N/N=C/c1ccc2ncccc2c1)Nc1cccnc1,–,–,–,–,–,–
CC(C)CC#Cc1ccc([C@@H]2[C@@H](CO)N3C(=O)CN(S(=O)(=O)c4cccc(F)c4)C[C@H]23)cc1,·,·,·,·,·,–
C[C@H]1CN([C@@H](C)CO)C(=O)c2cc(NS(=O)(=O)c3cn(C)cn3)ccc2O[C@H]1CN(C)C(=O)NC1CCCCC1,–,·,·,·,·,–
CN(c1ncnc(N)c1[N+](=O)[O-])C1CCS(=O)(=O)C1 (stereo not drawn),·,–,–,–,–,–
CCCCc1c(Cc2cccc(F)c2)ncn1CCc1ccccc1OC,·,·,–,·,·,123.5
O=C(NCC1CCCO1)c1ccc2c3n(nc2c1)-c1ccccc1CO3 (stereo not drawn),–,·,?,–,?,–
SMILES,miR-122 sensor,NSD2 HMT inh,Wnt act,DYRK1A inh,MITF act,INS-1E GSIS act
C[C@H](CO)N1C[C@H](C)[C@@H](CN(C)Cc2ccc(Cl)c(Cl)c2)Oc2c(NC(=O)NC3CCCCC3)cccc2C1=O,–,·,·,·,·,–
CC(=O)Nc1ccc2c(c1)C(=O)N(C)[C@H]1CC[C@@H](CC(=O)NCCCN3CCOCC3)O[C@H]1CO2,–,·,·,·,·,–
O=S(=O)(NCCc1ccccc1)c1cccc(S(=O)(=O)N2CCOCC2)c1,150,–,·,·,–,·
Cc1cc(C)c2c(N)c(C(=O)Nc3ccc(C)c(C)c3)sc2n1,–,–,–,–,126,·
Cc1cc(-c2nc3ncccc3o2)ccc1NC(=O)CC(C)C,–,·,–,–,·,·
COc1ccc(Nc2nc(N3CCOCC3)nc(N3CCOCC3)n2)cc1,–,–,–,–,·,–
O=C(NCCC1CCCCN1S(=O)(=O)c1ccccc1)C(=O)NCc1cccnc1 (stereo not drawn),–,–,–,–,–,–
Cc1ccccc1Nc1nc(N)nc(CSc2nnc(-c3ccccc3)n2C)n1,–,–,·,–,–,–
O=C(NCc1ccco1)c1ccc2ccccc2c1,–,–,·,–,90,–
O=C(COC(=O)C1CCC1)NC(=O)c1ccccc1,–,–,–,–,–,42.0
Cc1c(C#N)c(N)nc2c3c(sc12)NC(=O)CC3c1ccccc1 (stereo not drawn),–,65.3,–,–,–,–
